Bioassay records deposited in PubChem by Small Molecule Screening Facility, UW Madison.
RMI-FANCM inh: disruptors of RMI1/RMI2 association with MM2 peptide – biochemical, fluorescence polarization, human, primary screen. RMI core complex with F-MM2 peptide; hits give low values. 70,000 compounds, 0.58% hits. FP signal (polarization) at 33 µM. RMI core complex (RMI1/RMI2) binding to FANCM MM2 peptide, human; in the data active = FP signal below about 40
The depositor's hits bear a star; ! = a repeat was not active. This is one part of a sample in which hits are shown more often than they occur.

SMILES	RMI-FANCM inh
COc1cccc(C(=O)Nc2cc(C)nn2-c2nc3ccccc3s2)c1OC	64
CS(=O)(=O)c1ccc(Nc2nc(C(=O)NCCc3ccccc3)cs2)cc1	66
CN(/N=C\c1cc(Cl)cc(Cl)c1O)c1ccc([N+](=O)[O-])cn1	44
O=S(=O)(c1cccc(Cl)c1)N1CCN(C(c2ccccc2)c2ccccc2)CC1	55
CCNc1nc(SCC(=O)NC(=O)Nc2ccccc2)nc2sc3c(c12)CCN(C)C3	33*!
COc1ccc(N2CCN(C(=O)C34CCC(C)(C(=O)C3)C4(C)C)CC2)cc1 (stereo unspecified)	63
Nc1nnc(-c2ccc3c(c2)CCCC3)o1	70
